According to PubChem BioAssay (EPA / NIEHS):
Activity calls are given as the source filed them. How the source made its calls: active means hit-call score of the fitted dose curve at least 0.9, where 1 is the maximum; inactive means score below 0.9.

Test: ATG_M_06_CIS: Attagene CIS-FACTORIAL HepG2 Assay for M06 Transcription Factor (Internal Marker) (AID 2282950)
Details: HepG2 Attagene CIS-FACTORIAL M06 internal marker reporter; actives raise or lower the signal
Experimental: ATG_CIS is a cell-based, multiplexed-readout assay that uses HepG2, a human liver cell line, with measurements taken at 24 hours after chemical dosing in a 24-well plate.ATG_M_06_CIS is one of 52 assay component(s) measured or calculated from the ATG_CIS assay. It is designed to make measurements of mRNA induction, a form of inducible reporter, as detected with fluorescence intensity signals by Reverse transcription polymerase chain reaction (RT-PCR) and Capillary electrophoresis technology.Data from the assay component ATG_M_06_CIS was analyzed into 1 assay endpoint. This assay endpoint, ATG_M_06_CIS, was analyzed with bidirectional fitting relative to DMSO as the negative control and baseline of activity. Using a type of inducible reporter, measures of mRNA for gain or loss-of-signal activity can be used to understand the background control at the transcription factor-level as they relate to the gene . Furthermore, this assay endpoint can be referred to as a secondary readout, because this assay has produced multiple assay endpoints where this one serves a background control function. To generalize the intended target to other relatable targets, this assay endpoint is annotated to the background measurement intended target family, where the subfamily is internal marker.
Human liver HepG2 cells are transiently transfected with multiple reporter transcription units (MRTUs) in 6-well plates using FuGene 6 reagent (Roche; 3 ml FuGene/1 mg DNA). The MRTU constructs are regulated by a cis-regulating element (promoter). […] A major difference between the CIS and TRANS system is that in CIS activities of endogenous TFs are measured, whereas the TRANS assay evaluates changes in activities of exogenous, chimeric NR-Gal4 proteins. […] At the end of 24 hour incubation, total RNA was isolated using TriZol reagent (Invitrogen). The isolated RNA is then reverse-transcribed using oligo(dT) primer and Mo-MLV reverse transcriptase (Invitrogen) with DNAse I (Ambion) treatment for 30 min. The one-tenth of the produced cDNA was amplified by PCR using Taq DNA polymerase (Invitrogen) and two reporter sequence-specific primers. The PCR products were fluorescently labeled by primer extension with 6-arboxyfluorescein (6-FAM) 5'-labeled reporter sequence-specific primer (2 min at 95 C, 20 s at 68 C and 10 min at 72 C) and these products were digested with 5U of HpaI (New England Biolabs) for 2h at 37 C. The fragments were purified using Qiaquick PCR columns (Qiagen), analyzed on an ABI 3130xL genetic analyzer (Applied Biosystems) with peak positions identified by using a set of X-rhodamine (ROX)-labeled MapMarker1000 molecular weight standards (BioVentures). The raw capillary electrophoresis data was processed using Attagraph software (Attagene).

Compound | outcome
O=[N+]([O-])/N=C1\NCCN1Cc1ccc(Cl)nc1 | inactive
CC(C)OC(=O)Nc1cccc(Cl)c1 | inactive
CC[C@H](C)[C@H]1O[C@]2(C=C[C@@H]1C)C[C@@H]1C[C@@H](C/C=C(\C)[C@@H](O[C@H]3C[C@H](OC)[C@@H](O[C@H]4C[C@H](OC)[C@@H](O)[C@H](C)O4)[C@H](C)O3)[C@@H](C)/C=C/C=C3\CO[C@@H]4[C@H](O)C(C)=C[C@@H](C(=O)O1)[C@]34O)O2 (tested in a mixture with another compound) | inactive
CCOc1nc(NC)nc(NC(=O)NS(=O)(=O)c2ccccc2C(=O)OC)n1 | inactive
O=C(O)C(F)(F)C(F)(F)C(F)(F)C(F)(F)C(F)(F)C(F)(F)C(F)(F)F | inactive
CCC(C)(NC(=O)c1cc(Cl)c(C)c(Cl)c1)C(=O)CCl (stereo not given) | inactive
CCN(CC)C(=O)SCc1ccc(Cl)cc1 | inactive
O=C1c2ccccc2C(=O)N1SC(Cl)(Cl)Cl | inactive
CCC(C)Nc1c([N+](=O)[O-])cc(C(C)(C)C)cc1[N+](=O)[O-] (stereo not given) | inactive
CCS(=O)(=O)c1cccnc1S(=O)(=O)NC(=O)Nc1nc(OC)cc(OC)n1 | inactive
CCC(C)(C)C(=O)OC1=C(c2ccc(Cl)cc2Cl)C(=O)OC12CCCCC2 | inactive
COP(=S)(OC)Oc1ccc(SC)c(C)c1 | inactive
CNC(=O)CSP(=S)(OC)OC | inactive
CCOCN(C(=O)CCl)c1c(C)cccc1CC | inactive
ClC1C(Cl)C(Cl)C(Cl)C(Cl)C1Cl (stereo not given) | inactive
N#CN | inactive
COc1nn(CSP(=S)(OC)OC)c(=O)s1 | inactive
C[C@H]1[C@H](c2ccc(Cl)cc2)SC(=O)N1C(=O)NC1CCCCC1 | inactive
O=C(Nc1ccccc1)Nc1cnns1 | inactive
COC(=O)c1ccccc1CS(=O)(=O)NC(=O)Nc1nc(OC)cc(OC)n1 | inactive

Compound | outcome
CC1(C)C(C=C(Cl)Cl)C1C(=O)OC(C#N)c1ccc(F)c(Oc2ccccc2)c1 (stereo not given) | inactive
CC(C)(C)C(O)C(Oc1ccc(Cl)cc1)n1cncn1 (stereo not given) | inactive
CCCN(CCOc1c(Cl)cc(Cl)cc1Cl)C(=O)n1ccnc1 | inactive
O=C(O)CCCOc1ccc(Cl)cc1Cl | inactive
[2H]C1([2H])[n+]2ccccc2-c2cccc[n+]2C1([2H])[2H] | inactive
COc1cc(OC)nc(NC(=O)NS(=O)(=O)c2cc(NC=O)ccc2C(=O)N(C)C)n1 | inactive
Clc1ccccc1-c1nnc(-c2ccccc2Cl)nn1 | inactive
CN1CSC(=S)N(C)C1 | inactive
CC(C)N(C(=O)COc1nnc(C(F)(F)F)s1)c1ccc(F)cc1 | inactive
OCCOc1ccccc1 | inactive
CNC(=O)/C=C(\C)OP(=O)(OC)OC | inactive
C#CCN1C(=O)COc2cc(F)c(N3C(=O)C4=C(CCCC4)C3=O)cc21 | inactive
Cc1[nH]c(=O)n(C(C)(C)C)c(=O)c1Cl | inactive
CC1(c2ccc(Oc3ccccc3)cc2)OC(=O)N(Nc2ccccc2)C1=O (stereo not given) | inactive
COP(=S)(OC)Oc1ccc([N+](=O)[O-])cc1 | inactive
CCOC1Oc2ccc(OS(C)(=O)=O)cc2C1(C)C (stereo not given) | inactive
COC(=O)c1ccccc1S(=O)(=O)NC(=O)N(C)c1nc(C)nc(OC)n1 | inactive
O=S1OCC2C(CO1)C1(Cl)C(Cl)=C(Cl)C2(Cl)C1(Cl)Cl (stereo not given) | inactive
O=C(NC(=O)c1c(F)cccc1F)Nc1ccc(OC(F)(F)C(F)OC(F)(F)F)c(Cl)c1 (stereo not given) | inactive
COC(=O)c1ccccc1S(=O)(=O)NC(=O)Nc1nc(C)nc(OC)n1 | inactive
